Results reported in the supplement of paper PMC4237247.

tested on: HeLa; assay: percent cells in G2/M phase; higher = more G2/M arrest; conditions: 10 µM; 20 h; hit class: G1-phase inhibitor
Experimental: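 HTS of 79,827 drug-like compounds at 10 uM. HeLa cells in 384-well plates were treated for 20 h, fixed, stained with Vybrant DyeCycle Green and scanned on an Acumen eX3 cytometer to give per-well cell cycle profiles (% cells in each phase). The plate Z' was 0.51. Only hits are listed: G1 hits >4 SD and S hits >5 SD from the mean.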

Going from `CNc1ccc2oc(C[C@H]3O[C@@]4(CC[C@H]3C)O[C@H]([C@H](C)C(=O)c3ccc[nH]3)[C@H](C)C[C@H]4C)nc2c1C(=O)O` to `CNC1CC2OC(C)(C1OC)n1c3ccccc3c3c4c(c5c6ccccc6n2c5c31)C(=O)NC4` (centres undefined), the “percent cells in G2/M phase” value falls from 5.98% to 3.24%.

First: C[C@@H]1C[C@@H]([C@H](O)CC2CC(=O)NC(=O)C2)C(=O)[C@@H](C)C1 [Cycloheximide]
Second: C[C@@]12C(=O)OC(=O)[C@]1(C)[C@H]1CC[C@@H]2O1
The “percent cells in G2/M phase” value of the first is lower: 11.8% for the first, 12% for the second.

Going from `C/C=C(/C)C(=O)O[C@H]1C(C)=C2[C@H]([C@@H]1OC(=O)CCCCCCC)[C@@](C)(OC(C)=O)C[C@H](OC(=O)CCC)[C@@]1(O)[C@H]2OC(=O)[C@@]1(C)O` to `C[C@@H]1O[C@@H](O[C@H]2C[C@@H](O)[C@]3(CO)[C@H]4[C@H](O)C[C@]5(C)[C@@H](C6=CC(=O)OC6)CC[C@]5(O)[C@@H]4CC[C@]3(O)C2)[C@H](O)[C@H](O)[C@H]1O`, the “percent cells in G2/M phase” value rises from 9.52% to 12.2%.

Compared with `O=[N+]([O-])c1ccc(NCCO)c2ncccc12`, `C/C(=C\c1ccc(Cl)cc1)[N+](=O)[O-]` is lower in “percent cells in G2/M phase” value: 23.7% for the first, 2.17% for the second.

In the case of `CC(C)(C)c1cc(C=C(C#N)C#N)cc(C(C)(C)C)c1O`, the “percent cells in G2/M phase” value is reported as 12.3%.
